# Bioassay records: PubChem BioAssay, Broad Institute
# T cruzi growth – inhibitors of T. cruzi proliferation; inhibition, % at 8.34 µM; hit rate 5.9% among 77,000; T. cruzi beta-gal in NIH3T3, GalScreen luminescence, 90 h; AID 624255;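 active = mean inhibition above about 93%, with at least 55% of replicates each passing it, limit read from the data, passing the limit was not always enough; inconclusive = only one of those two conditions holds; inactive = neither condition holds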
# C diff HTS – C. difficile growth inhibition; Clostridium difficile clinical isolate growth, OD600, 24 h; active compounds read low; growth activity, negative = inhibition, % at 16 µg/mL (by protocol); hit rate 0.25% among 86,000; AID 1259249;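 active = mean growth activity at or below -80% and every replicate also at or below -80%; inconclusive = mean at or below -80% but some replicate above -80%; inactive = mean growth activity above -80%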;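 also: 0% = DMSO wells and -100% = levofloxacin 16 µg/mL wells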
# Pf Dd2 inh – inhibitors of Plasmodium falciparum Dd2 growth. activity change, % at 10 µM. P. falciparum Dd2 growth, SYBR Green, 72 h; active compounds read low. hit rate 2.3% among 94,000. AID 1159554; in the data active = activity change below about -80%; inconclusive = no clear call, values can overlap the other calls
# * hit, by the source's call; ? = inconclusive; . = not tested or not shown. Hits are enriched below; roughly 6.7% of the tested compounds scored in any of these assays.
SMILES,T cruzi growth,C diff HTS,Pf Dd2 inh
C[C@H](O)C#Cc1ccc2c(c1)O[C@@H](CN(C)Cc1ccncc1)[C@@H](C)CN([C@@H](C)CO)S2(=O)=O,66,-2,-18
C[C@@H]1CN([C@H](C)CO)C(=O)c2cccc(NS(=O)(=O)c3cn(C)cn3)c2O[C@H]1CN(C)C(=O)Nc1ccc(C(F)(F)F)cc1,-93,3,-18
CO[C@H]1CN(C)C(=O)c2cc(NC(C)=O)ccc2OC[C@@H](C)N(Cc2ccccn2)C[C@H]1C,33,-9,20
C[C@@H]1CCCCO[C@H](CN(C)C(=O)Nc2ccc(C(F)(F)F)cc2)[C@@H](C)CN([C@@H](C)CO)C(=O)c2cc(NC(=O)c3ccccc3)ccc2O1,93,7,-83*
C[C@@H]1CN([C@H](C)CO)C(=O)c2cc(N(C)C)ccc2O[C@@H](C)CCCCO[C@H]1CN(C)S(=O)(=O)c1ccc(Cl)cc1,57,-4,-84*
C[C@@H]1CCCCO[C@H](CN(C)C(=O)Nc2ccc(F)cc2)[C@H](C)CN([C@@H](C)CO)C(=O)c2cc(NS(=O)(=O)c3ccccc3)ccc2O1,98,0,-91*
COc1ccc(NC(=O)N(C)C[C@H]2OCCCC[C@@H](C)Oc3ccc(NC(=O)c4ccccc4)cc3C(=O)N([C@@H](C)CO)C[C@H]2C)cc1,91,0,-62
CCCNC(=O)N[C@@H]1CC[C@@H](CCn2cc(C3CCCC3)nn2)O[C@H]1CO,-70,.,4
C[C@H](CO)N1C[C@H](C)[C@H](CN(C)Cc2ccc(C(=O)Nc3ccccc3N)cc2)Oc2ccc(NS(=O)(=O)c3ccc(Cl)cc3)cc2CC1=O,.,1,-83*
C[C@@H]1CN([C@@H](C)CO)S(=O)(=O)c2ccc(-c3ccc(C#N)cc3)cc2O[C@H]1CN(C)Cc1cccc(F)c1,.,13,-24
COc1ccc(C#Cc2ccc([C@H]3[C@H]4CN(C(=O)c5ccc(F)cc5)CC(=O)N4[C@H]3CO)cc2)cc1,.,-2,-85*
C[C@H]1CCCCO[C@H](CN(C)S(=O)(=O)c2cn(C)cn2)[C@@H](C)CN([C@@H](C)CO)C(=O)c2cc(NC(=O)CCC(F)(F)F)ccc2O1,22,-3,22
COc1ccc2c3c([nH]c2c1)[C@@H](CO)N(Cc1cc(F)ccc1F)CC31CN(C(=O)CN(C)C)C1,.,-11,-87*
O=C(NCC[C@@H]1CC[C@@H](NS(=O)(=O)c2ccc(F)cc2)[C@@H](CO)O1)Nc1ccc(Cl)cc1,-26,.,-3
O=C(C[C@H]1CC[C@@H]2[C@H](COC[C@H](O)CN2CCC(F)(F)F)O1)NCc1ccc(Oc2ccccc2)cc1,-2,-4,.
Cc1noc(C)c1NC(=O)Nc1ccc2c(c1)C(=O)N([C@@H](C)CO)C[C@H](C)[C@@H](CN(C)S(=O)(=O)c1c(C)noc1C)OCCCC[C@@H](C)O2,49,2,-8
C[C@@H]1CN([C@H](C)CO)C(=O)c2cc(C#Cc3cccc(F)c3)cnc2O[C@@H]1CN(C)C(=O)c1ccccc1F,86,-6,-81*
C[C@@H]1CN([C@@H](C)CO)C(=O)c2cc(NC(=O)c3ccncc3)ccc2O[C@@H](C)CCCCO[C@@H]1CN(C)Cc1ccc(C(F)(F)F)cc1,51,2,-14
CO[C@H]1CN(C)C(=O)c2cc(NC(=O)Nc3ccccc3F)ccc2OC[C@H](C)NC[C@H]1C,-22,.,1
C[C@@H]1CN([C@H](C)CO)C(=O)c2cc(NC(=O)C3CCCCC3)ccc2O[C@@H](C)CCCCO[C@@H]1CN(C)C(=O)Nc1cccc2ccccc12,64,7,-91*
CC(C)CNC[C@@H]1[C@@H](c2ccccc2)[C@@H](CO)N1Cc1ccc(F)cc1,.,20,-91*
CCC(=O)N1C[C@@H](C)[C@H](OC)CN(C)C(=O)c2cc(NC(=O)Nc3cccc(F)c3)ccc2OC[C@@H]1C,-6,.,0
CCC(=O)Nc1ccc2c(c1)C(=O)N(C)C[C@H](OC)[C@H](C)CN(C(=O)COC)[C@H](C)CO2,.,.,23
C[C@H](CO)N1C[C@H](C)[C@@H](CN(C)C(=O)C2CCC2)Oc2cc(-c3ccccc3)ccc2S1(=O)=O,70,.,6
C[C@@H](O)C#Cc1ccc2c(c1)O[C@H](CN(C)Cc1ccccn1)[C@@H](C)CN([C@@H](C)CO)S2(=O)=O,12,-2,-9
CC=Cc1ccc2n(c1=O)C[C@H]1[C@H](CO)[C@@H](C(=O)N[C@@H](C)c3ccccc3)[C@@H]2N1Cc1cccnc1 (mixture of isomers),52,-1,2
COc1ccc(NC(=O)Nc2ccc3c(c2)C(=O)N([C@H](C)CO)C[C@H](C)[C@@H](CN(C)Cc2ccc(C(F)(F)F)cc2)OCCCC[C@H](C)O3)cc1,72,6,-1
